Screens deposited in PubChem BioAssay by The Scripps Research Institute Molecular Screening Center.
ULK1 inh – ULK1 kinase inhibitors, primary screen, biochemical, AlphaScreen. Serine/threonine-protein kinase ULK1 (Homo sapiens), O75385. AlphaScreen Atg13 phosphorylation by ULK1, luminescence. inhibition, % at 5.96 µM. 30,000 tested, 1.9% active. AID 1259251, 2017; in the data active means inhibition above about 43%
ASK1 primary – ASK1 kinase inhibitors, primary screen, biochemical, AlphaScreen; AID 1159602, 2016; Mitogen-activated protein kinase kinase kinase 5 (Homo sapiens), Q99683; 22,000 tested, 0.99% active; AlphaScreen MKK6 phosphorylation by ASK1, luminescence; inhibition, % at 7.44 µM; in the data active means inhibition above about 35%
Each line names hits and unclear results; the compound was inactive in the other large screens. An excerpt weighted towards active compounds, which were near 2.5% of everything screened.

O=C(Nc1ccc(-c2cn[nH]c2)cc1OCCCO)NC(CCO)c1ccccc1 (configuration not stated)	none
CC(=O)c1cccc(-c2nc(NCc3cccc(C(F)(F)F)c3)c3ncn(Cc4ccc(C(F)(F)F)cc4)c3n2)c1	none
COc1ccc(CCNC(=O)c2ccnc(Nc3ccnn3C)c2)cc1	none
CCCCCCCCCCCCCCCCNc1ccc(C(=O)O)cc1	none (no result: ASK1 primary)
CC(=O)Nc1ccccc1	ULK1 inh 58 (no result: ASK1 primary)
C=C1/C(=C/C=C2/CCC[C@]3(C)[C@@H]([C@H](C)CCCC(C)C)CC[C@@H]23)C[C@@H](O)C[C@@H]1O	none (no result: ASK1 primary)
Cc1nc(C)n(-c2ccc(Nc3ncc(Br)c(-c4cnn(C)c4)n3)cc2)n1	ULK1 inh 87
COc1cc(Nc2nc(-c3ccc(N4CCOCC4)nc3)ncc2C)cc(OC)c1OC	ULK1 inh 89
CCOC(=O)Nc1ccc(-c2cnc3ccc4ccncc4c3c2)cc1	none
Cc1nc(C)n(-c2ccc(Nc3nccc(-c4cc(F)cc(-c5cnn(C)c5)c4)n3)cc2)n1	none
COc1cc(Nc2cc(Nc3ccncn3)ncn2)cc(OC)c1OC	ULK1 inh 43
COc1ccc(Nc2nc(Nc3ccc(OCCN4CCCCC4)cc3)c3ncn(C(C)C)c3n2)cc1	ULK1 inh 57
Cn1cc(-c2cc(Nc3ccc(N4CCOCC4)cc3)ncc2Cl)cn1	ULK1 inh 61
COc1cc(Nc2ccnc(-c3ccc(N4CCOCC4)nc3)n2)cc(OC)c1OC	ULK1 inh 74
COc1cc(Nc2ccc(N3CCC(C(=O)NCc4ccccc4)CC3)nn2)cc(OC)c1OC	none
CN1C(=O)Cc2cc(NS(=O)(=O)Cc3cccc(Cl)c3)ccc21	none (no result: ASK1 primary)
CC(C)(O)c1ccccc1CC[C@@H](SCC1(CC(=O)O)CC1)c1cccc(/C=C/c2ccc3ccc(Cl)cc3n2)c1	ULK1 inh 43 (no result: ASK1 primary)
COc1ccc(-c2ncc(C)c(Nc3cc(OC)c(OC)c(OC)c3)n2)cn1	ULK1 inh 55
CC(=O)Nc1ccc(Nc2nc(N3CCC(N4CCOCC4)CC3)nc3c2ncn3C2CCCCC2)cc1	none
NC(=O)c1cnn(-c2ccnc(NC(=O)Cc3ccc(F)cc3)c2)c1	none
OC1CCC(Nc2nc(Nc3ccccc3)c3ncn(-c4ccsc4)c3n2)CC1 (configuration not stated)	none
O=C1CCCN1CCn1cnc2c(NCc3cccc(C(F)(F)F)c3)nc(N3CCCC3CO)nc21 (configuration not stated)	none
Cc1cnc(-c2ccc(N3CCOCC3)nc2)nc1Nc1ccc(Oc2ccccc2)cc1	none
COc1cc2nc(-c3ccc(N4CCOCC4)nc3)nc(Nc3cc(OC)c(OC)c(OC)c3)c2cc1OC	none
c1ccc(CN2CCC(Nc3ncnc4nc(Nc5ccncn5)[nH]c34)CC2)cc1	ULK1 inh 55
O=C(NCc1ccccc1)c1csc(Nc2cnccn2)n1	none
O=C(NCc1cccc(C(F)(F)F)c1)c1ccc2nc(-c3cccs3)sc2c1	none
CN(C)c1cccc(Nc2nccc(NCCc3ccc(O)cc3)n2)c1	none
Cn1cc(-c2nc(Nc3ccc(-n4cnc(N5CCC(O)CC5)n4)cc3)ncc2F)cn1	ULK1 inh 58
CC(C)n1cnc2c(Nc3ccc(N4CCOCC4)cc3)nc(NCc3ccc4c(c3)OCO4)nc21	none
CC(=O)Nc1ccc(Nc2nc(NCc3cccnc3)nc3c2ncn3C(C)C)cc1	ULK1 inh 68
CC(C)n1cnc2c(NCc3cccnc3)nc(Nc3ccncc3)nc21	none
c1cn(Cc2ccc(Nc3nccc(-c4cncc(N5CCOCC5)c4)n3)cc2)cn1	ULK1 inh 60
COC(=O)/C(=C/c1ccc(N(C)C)cc1)NC(=O)c1ccccc1	none (no result: ASK1 primary)
COc1cc(Nc2ccnc(-c3ccc(C(=O)NC4CC4)cc3)n2)cc(OC)c1OC	ULK1 inh 45
Fc1cc(-c2nc(Nc3ccc(Cn4ccnc4)cc3)ncc2F)cc(N2CCOCC2)c1	none
Cn1cc(-c2cc(Nc3ccc(N4CCOCC4)cc3)ncc2F)cn1	none
COc1ccc(CCNC(=O)c2ccc3nc(Nc4ccnn4C)sc3c2)cc1	none
CC(=O)Nc1ccc(O)cc1	none (no result: ASK1 primary)
Cc1ncn(-c2ccc(Nc3ncc(Cl)c(Nc4ccccc4-c4ncn(C)n4)n3)cc2)n1	none
O=C1c2cccc(O)c2C(=O)c2c(O)cccc21	none (no result: ASK1 primary)
CCS(=O)(=O)Nc1ccc(-c2ccnc(Nc3ccc(S(N)(=O)=O)cc3)n2)cc1	ULK1 inh 60
Cc1nc(NCCN(C)C)cc(-c2cncc(-c3cccs3)c2)n1	none (no result: ASK1 primary)
CC(=O)Nc1ccc(NC(=O)Cc2cn(-c3ccc(Nc4cccc(N(C)C)c4)nn3)c3ccccc23)cc1	none
COc1ccc(CCNC(=O)c2ccnc(Nc3ccc4ncccc4c3)c2)cc1	none
Cc1cnc(Nc2ccc3ncccc3c2)nc1NCCc1ccc(O)cc1	ULK1 inh 51
COc1cc2nc(-c3csc4ccccc34)nc(Nc3ccc(N4CCOCC4)cc3)c2cc1OC	none
CC(=O)Nc1ccc(Nc2ccnc(Nc3ccc(C(F)(F)F)cc3)n2)cc1	none
CC(C)S(=O)(=O)Nc1ccc(-c2ccnc(Nc3ccc(S(N)(=O)=O)cc3)n2)cc1	ULK1 inh 50
CC(=O)Nc1ccc(Nc2ccnc(Nc3ccncn3)n2)cc1	ULK1 inh 68
O=C1CCCN1CCCNc1nc(NCc2ccc3c(c2)OCO3)nc2c1ncn2Cc1ccc(C(F)(F)F)cc1	none
COc1ccc(-c2nc(NCc3cccc(C(F)(F)F)c3)c3ncn(Cc4ccc(C(F)(F)F)cc4)c3n2)cc1	none
CC(C)N(CCNc1ncnc2nc(Nc3cccc(N(C)C)c3)[nH]c12)C(C)C	none
Cn1c(=O)oc2cc(NC(=O)c3cccc(-n4cc(NC(=O)Cc5ccccc5)cn4)c3)ccc21	none
c1ccc(Nc2ccnc(N3CCc4ccccc4C3)n2)cc1	none
Fc1ccc(Nc2nccc(-c3cncc(N4CCOCC4)c3)n2)cc1	none
Cc1cncc(NC(=O)c2cccc(-n3cc(-c4ccc5ccccc5c4)cn3)c2)c1	none
NCCc1ccc(O)c(O)c1	ULK1 inh 74 (no result: ASK1 primary)
COc1ccc(CCNc2cc(C)nc(Nc3ccc(N4CCOCC4)cc3)n2)cc1	none
c1ccc2[nH]c(CNc3nc(Nc4ccc(-n5ccnc5)cc4)nc4nc[nH]c34)nc2c1	none
NS(=O)(=O)c1ccc(Nc2nccc(-c3ccccc3)n2)cc1	none
O=C(Cc1cn(-c2ccc(N3CCN(Cc4ccc5c(c4)OCO5)CC3)nn2)c2ccccc12)Nc1ccccc1	none
Cn1c(=O)[nH]c(N2CCCC2)c(Cc2ccc3ccccc3c2)c1=O	none (no result: ASK1 primary)
CN1CCN(CCNC(=O)c2cccc(CN(C(=O)c3nc4ccc(-c5cn[nH]c5)cc4s3)C3CC3)c2)CC1	ULK1 inh 53
Cc1[nH]nc2ccc(Nc3nccc(-c4cncc(N5CCOCC5)c4)n3)cc12	ULK1 inh 49
c1cnn(Cc2ccc(Nc3nccc(-c4cncc(N5CCOCC5)c4)n3)cc2)c1	none
Cc1cnc(-c2ccc(N3CCOCC3)nc2)nc1Nc1ccc(N2CCOCC2)cc1	ULK1 inh 52
COc1cc(Nc2nc(Nc3ccc(NC(C)=O)cc3)c3ncn(C(C)C)c3n2)cc(OC)c1OC	none
O=C(NCCN1CCCCC1)c1cccc(CN(C(=O)c2nc3ccc(-c4cn[nH]c4)cc3s2)C2CC2)c1	none
COc1ccc(-c2nc(NCc3nc4ccccc4[nH]3)c3ncn(C4CCCCC4)c3n2)cn1	none
CNC(=O)c1ccccc1Nc1cc(Nc2cccnc2)ncc1C(F)(F)F	ULK1 inh 61
N[C@H]1CCC[C@H](C(=O)Nc2cccc3c(=O)[nH]cnc23)C1	ULK1 inh 53
COc1ccc2c(c1)C[C@H](C(=O)Nc1ccc(-c3cn[nH]c3)cc1OCCN(C)C)N(CC1CC1)C2	none
Cc1c[nH]c(=O)c2cccc(S(=O)(=O)N3CCCNC[C@@H]3C)c12	ULK1 inh 47
CCOc1ccc(C(=O)Nc2nnc3n2CCCS3)cc1	none (no result: ASK1 primary)
CNC(=O)c1ccccc1Nc1cc(Nc2ccc(N3CCC(N(C)C)C3)cc2OC)ncc1C#N (configuration not stated)	ULK1 inh 91
